Holding throughout (assay): DAPPL (digital affinity profiling via proximity ligation, sequencing); 10 mM Tris-HCl pH 7.5, 50 mM NaCl, 1 mM DTT, 4% glycerol, room temperature, 30 min; GST-TFs on glutathione beads, 16-mer random dsDNA library, 0.1% formaldehyde crosslink after washing; high values mean tight binding
Holding throughout (conditions): protein: recombinant; tags: N-terminal GST; dsDNA, one strand shown

One test has as its target T1, GABPA (Homo sapiens, UniProt Q06546 1-454).
T1 sequence: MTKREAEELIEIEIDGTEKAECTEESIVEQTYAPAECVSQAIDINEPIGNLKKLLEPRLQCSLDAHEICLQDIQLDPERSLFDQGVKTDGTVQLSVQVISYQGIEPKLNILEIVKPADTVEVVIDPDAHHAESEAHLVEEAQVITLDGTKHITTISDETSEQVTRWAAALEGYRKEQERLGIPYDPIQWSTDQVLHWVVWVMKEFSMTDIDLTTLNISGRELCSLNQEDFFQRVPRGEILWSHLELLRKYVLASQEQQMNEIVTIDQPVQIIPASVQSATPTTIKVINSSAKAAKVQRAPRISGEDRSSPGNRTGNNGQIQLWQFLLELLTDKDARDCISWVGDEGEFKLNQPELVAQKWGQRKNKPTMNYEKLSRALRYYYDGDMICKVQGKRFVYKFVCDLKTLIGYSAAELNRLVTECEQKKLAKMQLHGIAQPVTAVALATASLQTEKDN
In outline:
(§1)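 A tag-only sample was pooled with DNA-barcoded human transcription factors that had been expressed in yeast as GST fusions and captured on glutathione beads. The pools were incubated for 30 min at room temperature with 200 nmole of a random double-stranded 16-mer DNA library in Tris/NaCl/DTT/glycerol buffer, then washed, crosslinked with 0.1% formaldehyde, proximity-ligated (BsaI/T4 ligase, 1 h, 37 °C), PCR-amplified and sequenced on an Illumina NextSeq500. Binding signal is each hexamer's read frequency for a factor divided by its frequency for the tag-only sample.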

The next test addresses T2, ERG (Homo sapiens, UniProt P11308 1-479).
T2 sequence: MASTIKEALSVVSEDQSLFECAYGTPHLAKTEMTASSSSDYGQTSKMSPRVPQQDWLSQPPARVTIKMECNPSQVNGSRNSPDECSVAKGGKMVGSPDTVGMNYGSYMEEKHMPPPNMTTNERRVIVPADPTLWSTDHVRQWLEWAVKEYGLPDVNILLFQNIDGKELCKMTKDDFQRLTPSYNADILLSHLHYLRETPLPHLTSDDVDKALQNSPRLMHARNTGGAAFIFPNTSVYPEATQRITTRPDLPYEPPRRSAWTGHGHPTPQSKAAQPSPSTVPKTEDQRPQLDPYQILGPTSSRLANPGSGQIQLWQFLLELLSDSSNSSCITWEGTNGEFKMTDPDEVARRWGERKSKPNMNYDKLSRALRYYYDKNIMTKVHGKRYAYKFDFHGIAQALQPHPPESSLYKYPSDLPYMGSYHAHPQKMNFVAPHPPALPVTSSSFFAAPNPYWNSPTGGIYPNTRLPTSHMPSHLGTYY
Summed up:
as §1

The target in a further test is ELF1 (Homo sapiens, UniProt P32519 1-619). In outline: as §1
Another test addresses T3, EHF (Homo sapiens, UniProt Q9NZC4 1-300).
T3 sequence: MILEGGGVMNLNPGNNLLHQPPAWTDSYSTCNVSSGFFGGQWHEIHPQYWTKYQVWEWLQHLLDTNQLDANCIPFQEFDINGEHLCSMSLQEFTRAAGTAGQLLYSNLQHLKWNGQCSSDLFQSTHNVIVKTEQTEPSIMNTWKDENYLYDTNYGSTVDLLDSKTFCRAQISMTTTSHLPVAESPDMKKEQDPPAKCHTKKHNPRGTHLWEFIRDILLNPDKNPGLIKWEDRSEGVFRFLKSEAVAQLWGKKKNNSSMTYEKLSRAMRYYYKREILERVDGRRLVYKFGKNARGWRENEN
Summed up: as §1

The target of another test is SPIB (Homo sapiens, UniProt Q01892 1-262). In outline: as §1
For the next test, the target named is T4, ELK3 (Homo sapiens, UniProt P41970 1-407).
T4 sequence: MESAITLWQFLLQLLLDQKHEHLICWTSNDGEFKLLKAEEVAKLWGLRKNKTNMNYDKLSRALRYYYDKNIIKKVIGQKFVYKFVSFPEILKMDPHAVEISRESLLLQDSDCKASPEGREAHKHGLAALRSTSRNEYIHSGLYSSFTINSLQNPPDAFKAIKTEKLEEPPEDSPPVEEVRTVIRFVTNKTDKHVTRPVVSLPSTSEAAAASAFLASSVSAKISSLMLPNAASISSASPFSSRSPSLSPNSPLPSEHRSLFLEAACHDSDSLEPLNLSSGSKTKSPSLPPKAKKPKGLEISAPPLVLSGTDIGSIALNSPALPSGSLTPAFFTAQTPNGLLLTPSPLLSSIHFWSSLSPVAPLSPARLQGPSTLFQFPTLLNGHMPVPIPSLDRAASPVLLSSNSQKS
Summed up: as §1

The target of the next test is T5, SPIC (Homo sapiens, UniProt Q8N5J4 1-248).
T5 sequence: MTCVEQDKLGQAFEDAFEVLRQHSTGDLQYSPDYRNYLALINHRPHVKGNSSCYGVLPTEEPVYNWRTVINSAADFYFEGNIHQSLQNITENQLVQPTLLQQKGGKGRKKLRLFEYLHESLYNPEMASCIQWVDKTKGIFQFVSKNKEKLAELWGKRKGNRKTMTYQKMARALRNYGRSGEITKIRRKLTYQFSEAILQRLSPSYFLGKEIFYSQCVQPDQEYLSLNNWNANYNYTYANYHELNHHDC
In outline:
as §1

A further test has as its target ELF4 (Homo sapiens, UniProt Q99607 1-663). Summed up: as §1
Another test has as its target T6, ELK4 (Homo sapiens, UniProt P28324-2 1-405).
T6 sequence: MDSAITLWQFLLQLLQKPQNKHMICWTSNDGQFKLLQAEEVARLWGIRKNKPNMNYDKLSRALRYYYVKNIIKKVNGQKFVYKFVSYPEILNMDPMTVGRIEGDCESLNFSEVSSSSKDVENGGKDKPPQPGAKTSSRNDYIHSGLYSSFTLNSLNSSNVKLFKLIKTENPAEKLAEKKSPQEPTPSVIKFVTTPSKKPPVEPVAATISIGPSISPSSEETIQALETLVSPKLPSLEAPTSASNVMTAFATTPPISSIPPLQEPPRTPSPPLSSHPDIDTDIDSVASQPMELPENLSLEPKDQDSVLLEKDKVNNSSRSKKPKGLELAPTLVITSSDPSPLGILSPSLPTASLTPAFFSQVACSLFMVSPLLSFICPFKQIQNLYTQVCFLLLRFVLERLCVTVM
In outline: as §1

A further test deals with T7, ELF3 (Homo sapiens, UniProt P78545 1-371).
T7 sequence: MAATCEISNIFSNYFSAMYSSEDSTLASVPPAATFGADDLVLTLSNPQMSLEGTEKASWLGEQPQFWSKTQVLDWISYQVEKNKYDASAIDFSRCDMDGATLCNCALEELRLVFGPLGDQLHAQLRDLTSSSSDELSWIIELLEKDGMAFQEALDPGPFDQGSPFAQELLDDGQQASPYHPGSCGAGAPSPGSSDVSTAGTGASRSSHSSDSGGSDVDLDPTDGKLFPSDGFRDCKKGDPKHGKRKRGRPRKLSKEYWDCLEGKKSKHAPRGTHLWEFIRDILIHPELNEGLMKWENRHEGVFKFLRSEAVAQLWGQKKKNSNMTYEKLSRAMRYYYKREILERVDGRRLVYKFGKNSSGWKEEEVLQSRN
In outline:
as §1

In a further test the target is ETV1 (Homo sapiens, UniProt P50549 1-477). Summed up:
as §1

In a further test the target is T8, ERF (Homo sapiens, UniProt P50548 1-548).
T8 sequence: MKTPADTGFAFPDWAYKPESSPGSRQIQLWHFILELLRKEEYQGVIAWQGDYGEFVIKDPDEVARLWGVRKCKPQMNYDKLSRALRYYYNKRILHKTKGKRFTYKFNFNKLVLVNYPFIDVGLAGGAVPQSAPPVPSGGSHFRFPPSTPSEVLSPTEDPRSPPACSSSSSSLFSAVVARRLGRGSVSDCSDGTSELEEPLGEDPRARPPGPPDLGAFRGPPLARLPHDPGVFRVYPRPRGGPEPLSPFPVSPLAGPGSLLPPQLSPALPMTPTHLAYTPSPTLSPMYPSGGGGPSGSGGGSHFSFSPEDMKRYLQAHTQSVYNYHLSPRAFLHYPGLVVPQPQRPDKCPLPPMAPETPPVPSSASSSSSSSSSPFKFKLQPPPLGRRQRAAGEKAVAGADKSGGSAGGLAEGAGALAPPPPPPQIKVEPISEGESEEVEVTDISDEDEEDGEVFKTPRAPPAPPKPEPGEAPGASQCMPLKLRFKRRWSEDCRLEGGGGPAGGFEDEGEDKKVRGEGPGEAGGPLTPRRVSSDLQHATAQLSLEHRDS
Summed up:
as §1

A further test has as its target T9, ETV3L (Homo sapiens, UniProt Q6ZN32 1-361).
T9 sequence: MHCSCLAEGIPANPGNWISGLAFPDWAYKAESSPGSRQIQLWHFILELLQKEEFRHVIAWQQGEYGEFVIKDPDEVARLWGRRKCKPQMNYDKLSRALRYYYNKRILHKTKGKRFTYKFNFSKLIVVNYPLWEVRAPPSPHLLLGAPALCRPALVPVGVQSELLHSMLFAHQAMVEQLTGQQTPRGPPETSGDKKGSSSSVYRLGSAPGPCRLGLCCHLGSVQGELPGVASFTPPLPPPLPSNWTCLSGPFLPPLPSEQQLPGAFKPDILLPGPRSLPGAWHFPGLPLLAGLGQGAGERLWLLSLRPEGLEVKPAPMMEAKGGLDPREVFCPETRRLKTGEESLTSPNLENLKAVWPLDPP
Summed up: as §1

A further test addresses T10, ETS2 (Homo sapiens, UniProt P15036 1-469).
T10 sequence: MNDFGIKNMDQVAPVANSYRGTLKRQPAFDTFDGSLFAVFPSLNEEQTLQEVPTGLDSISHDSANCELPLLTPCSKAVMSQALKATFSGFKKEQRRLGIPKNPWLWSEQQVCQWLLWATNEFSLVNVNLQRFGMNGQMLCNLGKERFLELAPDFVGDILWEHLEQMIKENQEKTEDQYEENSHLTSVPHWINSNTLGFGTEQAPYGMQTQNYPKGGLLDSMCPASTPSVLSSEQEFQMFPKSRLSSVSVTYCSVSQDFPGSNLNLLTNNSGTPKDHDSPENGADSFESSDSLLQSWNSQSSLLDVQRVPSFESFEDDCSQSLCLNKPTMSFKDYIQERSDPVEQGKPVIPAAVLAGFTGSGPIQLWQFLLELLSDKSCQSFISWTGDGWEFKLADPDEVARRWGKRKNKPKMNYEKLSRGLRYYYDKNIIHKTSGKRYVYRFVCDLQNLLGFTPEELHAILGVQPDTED
Summed up:
as §1

For the next test, the target named is T11, SPDEF (Homo sapiens, UniProt O95238 1-335).
T11 sequence: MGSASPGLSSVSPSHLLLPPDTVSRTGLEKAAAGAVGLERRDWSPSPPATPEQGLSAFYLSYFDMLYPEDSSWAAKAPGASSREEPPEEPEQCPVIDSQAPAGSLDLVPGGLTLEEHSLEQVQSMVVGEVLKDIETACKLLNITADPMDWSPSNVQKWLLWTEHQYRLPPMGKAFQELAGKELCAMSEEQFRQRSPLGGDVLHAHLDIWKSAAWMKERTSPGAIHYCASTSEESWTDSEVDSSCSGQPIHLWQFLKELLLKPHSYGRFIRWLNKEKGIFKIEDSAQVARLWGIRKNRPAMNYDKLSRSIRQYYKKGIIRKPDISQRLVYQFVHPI
In outline:
as §1

Another test concerns the target T12, ETV7 (Homo sapiens, UniProt Q9Y603 1-341).
T12 sequence: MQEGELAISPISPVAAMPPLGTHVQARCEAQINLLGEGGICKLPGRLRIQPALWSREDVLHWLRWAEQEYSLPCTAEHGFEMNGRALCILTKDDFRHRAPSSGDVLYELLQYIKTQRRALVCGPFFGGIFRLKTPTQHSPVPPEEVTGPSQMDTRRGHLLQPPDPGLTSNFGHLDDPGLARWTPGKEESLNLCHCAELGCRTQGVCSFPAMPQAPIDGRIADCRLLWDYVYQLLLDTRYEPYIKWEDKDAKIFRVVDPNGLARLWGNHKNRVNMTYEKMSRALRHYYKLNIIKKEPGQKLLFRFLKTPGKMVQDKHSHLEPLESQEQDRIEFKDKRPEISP
Summed up: as §1

The next test concerns the target T13, ETV3 (Homo sapiens, UniProt P41162-2 1-143).
T13 sequence: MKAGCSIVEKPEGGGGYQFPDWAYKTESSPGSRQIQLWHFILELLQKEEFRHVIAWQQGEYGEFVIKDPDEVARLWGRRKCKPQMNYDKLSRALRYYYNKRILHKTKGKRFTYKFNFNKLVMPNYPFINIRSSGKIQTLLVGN
Summed up:
as §1

Another test concerns the target ETV6 (Homo sapiens, UniProt P41212 1-452). In outline:
as §1

Chain of ELF1 (P32519 whole entry): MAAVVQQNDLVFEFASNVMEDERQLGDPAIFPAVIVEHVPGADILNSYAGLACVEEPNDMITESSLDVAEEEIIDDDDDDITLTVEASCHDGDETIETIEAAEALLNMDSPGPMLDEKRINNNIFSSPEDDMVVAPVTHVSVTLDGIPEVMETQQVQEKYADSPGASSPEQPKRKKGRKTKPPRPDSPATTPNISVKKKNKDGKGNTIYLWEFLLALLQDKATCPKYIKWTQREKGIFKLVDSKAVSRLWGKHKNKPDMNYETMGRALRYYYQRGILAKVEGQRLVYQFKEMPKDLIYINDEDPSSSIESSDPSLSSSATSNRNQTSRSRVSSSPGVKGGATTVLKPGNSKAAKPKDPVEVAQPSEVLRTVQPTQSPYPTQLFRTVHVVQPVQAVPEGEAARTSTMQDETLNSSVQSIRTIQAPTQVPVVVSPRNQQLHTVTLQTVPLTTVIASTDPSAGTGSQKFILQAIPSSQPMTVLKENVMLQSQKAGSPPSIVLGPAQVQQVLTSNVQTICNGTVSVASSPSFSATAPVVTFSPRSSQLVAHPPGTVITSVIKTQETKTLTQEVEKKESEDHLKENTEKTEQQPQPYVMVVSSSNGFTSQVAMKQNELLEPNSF
Chain of ETV6 (P41212 whole entry): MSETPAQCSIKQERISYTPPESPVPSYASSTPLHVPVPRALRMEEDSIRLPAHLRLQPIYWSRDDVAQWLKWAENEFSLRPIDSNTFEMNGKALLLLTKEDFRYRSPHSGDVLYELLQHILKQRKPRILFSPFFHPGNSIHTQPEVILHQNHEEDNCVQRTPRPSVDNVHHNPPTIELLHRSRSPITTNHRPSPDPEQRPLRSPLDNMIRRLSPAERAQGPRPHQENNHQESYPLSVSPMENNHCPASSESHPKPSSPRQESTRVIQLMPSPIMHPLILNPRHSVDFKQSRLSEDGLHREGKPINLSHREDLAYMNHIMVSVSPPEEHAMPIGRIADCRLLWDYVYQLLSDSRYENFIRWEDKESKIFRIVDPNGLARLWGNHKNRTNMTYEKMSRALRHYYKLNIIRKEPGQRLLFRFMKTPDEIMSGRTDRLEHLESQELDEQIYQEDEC
Chain of ELF4 (Q99607 whole entry): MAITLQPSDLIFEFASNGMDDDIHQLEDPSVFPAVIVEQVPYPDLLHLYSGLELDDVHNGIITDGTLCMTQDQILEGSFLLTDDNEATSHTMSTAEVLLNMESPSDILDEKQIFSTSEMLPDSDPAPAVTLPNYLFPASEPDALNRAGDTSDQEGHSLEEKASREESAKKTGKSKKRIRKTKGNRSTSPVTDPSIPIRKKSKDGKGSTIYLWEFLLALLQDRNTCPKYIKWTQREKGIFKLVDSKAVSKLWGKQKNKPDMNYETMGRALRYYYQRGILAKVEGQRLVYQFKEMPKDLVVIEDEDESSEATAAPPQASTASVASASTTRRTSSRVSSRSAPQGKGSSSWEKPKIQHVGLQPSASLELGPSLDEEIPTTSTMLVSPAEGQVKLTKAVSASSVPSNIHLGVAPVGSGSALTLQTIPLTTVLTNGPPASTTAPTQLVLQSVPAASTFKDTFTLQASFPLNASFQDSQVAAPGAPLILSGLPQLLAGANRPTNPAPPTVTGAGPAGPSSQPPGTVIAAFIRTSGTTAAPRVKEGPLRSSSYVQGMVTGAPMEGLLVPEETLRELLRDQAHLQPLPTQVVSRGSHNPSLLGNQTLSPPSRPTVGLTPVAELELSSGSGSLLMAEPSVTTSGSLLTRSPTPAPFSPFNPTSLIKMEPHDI
Chain of SPIB (Q01892 whole entry): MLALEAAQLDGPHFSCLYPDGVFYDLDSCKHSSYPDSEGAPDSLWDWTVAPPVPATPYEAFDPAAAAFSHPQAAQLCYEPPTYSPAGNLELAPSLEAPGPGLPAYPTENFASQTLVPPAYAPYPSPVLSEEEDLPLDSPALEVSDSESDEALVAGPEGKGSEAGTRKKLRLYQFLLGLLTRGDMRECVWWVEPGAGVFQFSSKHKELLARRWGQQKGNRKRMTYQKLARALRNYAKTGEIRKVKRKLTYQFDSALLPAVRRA
Chain of ETV1 (P50549 whole entry): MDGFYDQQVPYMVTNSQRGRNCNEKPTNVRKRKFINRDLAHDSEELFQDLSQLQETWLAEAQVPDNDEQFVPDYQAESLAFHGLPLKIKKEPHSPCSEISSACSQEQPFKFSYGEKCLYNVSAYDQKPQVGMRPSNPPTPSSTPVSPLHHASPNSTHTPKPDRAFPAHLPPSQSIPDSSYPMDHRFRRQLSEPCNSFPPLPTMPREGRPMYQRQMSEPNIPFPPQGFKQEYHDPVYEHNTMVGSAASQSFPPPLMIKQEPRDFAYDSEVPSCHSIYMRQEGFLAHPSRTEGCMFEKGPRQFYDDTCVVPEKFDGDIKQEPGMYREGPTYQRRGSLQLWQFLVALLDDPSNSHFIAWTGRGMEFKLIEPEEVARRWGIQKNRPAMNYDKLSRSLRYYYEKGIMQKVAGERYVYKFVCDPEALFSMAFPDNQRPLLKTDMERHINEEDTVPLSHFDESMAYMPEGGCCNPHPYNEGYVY

Turning to TTGCCA, the binding signal in the test with GABPA was 1.13 fold enrichment (6-mer frequency, TF over GST control); with ERG, 1.08 fold enrichment (6-mer frequency, TF over GST control); in the test with ELF1, 1.03 fold enrichment (6-mer frequency, TF over GST control); with EHF, 1.12 fold enrichment (6-mer frequency, TF over GST control); with SPIB, 1.02 fold enrichment (6-mer frequency, TF over GST control); with ELK3, 1.05 fold enrichment (6-mer frequency, TF over GST control). Further, the binding signal with SPIC was 1.16 fold enrichment (6-mer frequency, TF over GST control); with ELF4, 1.07 fold enrichment (6-mer frequency, TF over GST control); with ELK4, 1.15 fold enrichment (6-mer frequency, TF over GST control); with ELF3, 1.17 fold enrichment (6-mer frequency, TF over GST control); with ETV1 it was 1.06 fold enrichment (6-mer frequency, TF over GST control); with ERF it was 1.23 fold enrichment (6-mer frequency, TF over GST control). Further, the binding signal was 1 fold enrichment (6-mer frequency, TF over GST control) in the test with ETV3L; 1.05 fold enrichment (6-mer frequency, TF over GST control) with ETS2; 1.14 fold enrichment (6-mer frequency, TF over GST control) with SPDEF; 1.03 fold enrichment (6-mer frequency, TF over GST control) in the test with ETV7; 1.12 fold enrichment (6-mer frequency, TF over GST control) in the test with ETV3; 1.06 fold enrichment (6-mer frequency, TF over GST control) in the test with ETV6.

These data come from article PMC7862700, “An all-to-all approach to the identification of sequence-specific readers for epigenetic DNA modifications on cytosine”.
